Experimental data as given in PubChem BioAssay (NCATS).
The source made the active and inactive calls. Calls come from the whole dose curve; as a rule, active = well fitted curve in the direction sought with a large enough effect; inactive = no such curve, though single readings can be large or run the other way.

What follows are molecules tested against Alpha-galactosidase A (Homo sapiens) (UniProt P06280) (assay: Counterscreen for Glucocerebrosidase Inhibitors: qHTS Assay for Human alpha-Galactosidase at pH 4.5 (AID 992; note: 0% is about no effect)). Conditions: purified enzyme, fluorogenic substrate; series mostly up to 76.9 µM; activity change, negative = inhibition: at the top concentration.
Sequence of Alpha-galactosidase A (Homo sapiens) (P06280 whole entry, looked up): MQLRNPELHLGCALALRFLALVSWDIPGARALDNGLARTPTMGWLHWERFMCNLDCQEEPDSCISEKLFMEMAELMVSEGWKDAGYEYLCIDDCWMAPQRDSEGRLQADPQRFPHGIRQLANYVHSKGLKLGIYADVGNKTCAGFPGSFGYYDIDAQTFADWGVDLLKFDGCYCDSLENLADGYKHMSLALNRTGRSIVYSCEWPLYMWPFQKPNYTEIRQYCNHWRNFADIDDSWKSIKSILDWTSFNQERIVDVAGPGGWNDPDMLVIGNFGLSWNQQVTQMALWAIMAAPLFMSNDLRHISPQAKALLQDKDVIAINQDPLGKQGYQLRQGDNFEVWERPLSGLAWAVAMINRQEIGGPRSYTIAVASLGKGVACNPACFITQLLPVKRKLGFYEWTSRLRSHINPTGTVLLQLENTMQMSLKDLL
Summary of the method: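 Quantitative HTS: compounds tested from 0.7 nM up to 77 uM against 2 nM enzyme with 80 uM 4-MU alpha-D-galactopyranoside. The 20 min room-temperature reaction is stopped with 1M NaOH/1M glycine, pH 10.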

Row | SMILES | activity change, negative = inhibition
1 | N[C@H](C(=O)O)[C@H](O)C(=O)O | 1.93% (inactive)
2 | O=c1onc2n1-c1cc(Br)ccc1OC2 | -1.44% (inactive)
3 | Nc1ncnc2c1ncn2C1CCCC1 | 1.95% (inactive)
4 | Nc1ccc(-c2ccc3ccccc3n2)cc1 | -0.947% (inactive)
5 | N#Cc1cc2nc(O)c(O)nc2cc1[N+](=O)[O-] | -5.79% (inactive)
6 | O=[N+]([O-])c1cccc2cn[nH]c12 | -2.75% (inactive)
7 | N#C/C(=C\c1ccc(O)c(O)c1)C(=O)NCCCNC(=O)/C(C#N)=C/c1ccc(O)c(O)c1 | -5.4% (inactive)
8 | O=[N+]([O-])c1cccc2c(Br)[nH]nc12 | -5.81% (inactive)
9 | COc1cc2c(CCNC(C)=O)c[nH]c2cc1O | -1.88% (inactive)
10 | N#CC(C#N)=C(N)/C(C#N)=C/c1ccc(O)cc1 | -4.28% (inactive)
11 | OC1(c2ccc(Cl)cc2)CCN(Cc2c[nH]c3ccccc23)CC1 | -5.65% (inactive)
12 | O=C(O)c1cc(=O)cc(C(=O)O)[nH]1 | 2.05% (inactive)
13 | NC(N)=NC(N)=Nc1ccccc1 | -0.951% (inactive)
14 | C=CCn1c(=O)c2c(nc(-c3ccc(S(=O)(=O)O)cc3)n2C)n(C)c1=O | 2.86% (inactive)
15 | CSC(=N)N | -0.387% (inactive)
16 | O=C(O)c1cc2cc(F)ccc2[nH]1 | -0.517% (inactive)
17 | Nc1ccc(N2C(=O)c3ccccc3C2=O)c(Cl)c1 | 2.59% (inactive)
18 | NCCS(=O)O | -1.27% (inactive)
19 | O=C(O)c1cccnc1C(=O)O | -3.59% (inactive)
20 | Cc1nc(N=Nc2cc(S(=O)(=O)O)c3cc([N+](=O)[O-])cc(S(=O)(=O)O)c3c2)c(COP(=O)(O)O)c(C=O)c1O | 0.792% (inactive)

Row | SMILES | activity change, negative = inhibition
21 | COc1ccc2c(c1)c(CC(=O)O)c(C)n2Cc1ccc(Cl)cc1 | 0.552% (inactive)
22 | CC(=O)NCCc1c[nH]c2ccc(O)cc12 | 2.49% (inactive)
23 | O=C1Cc2c([nH]c3ccc(Br)cc23)-c2ccccc2N1 | -0.716% (inactive)
24 | O=C(O)Cc1ccc(O)c(O)c1 | -0.624% (inactive)
25 | Cn1cc(C(=O)OCC2CCN(CCNS(C)(=O)=O)CC2)c2ccccc21 | -2.43% (inactive)
26 | NC1(C(=O)O)CCCCC1 | -0.131% (inactive)
27 | O=c1[nH]c2ccccc2c2ccccc12 | 0.225% (inactive)
28 | CC(C)(CO)Cc1cc(C(C)(C)C)c(O)c(C(C)(C)C)c1 | -9.94% (inactive)
29 | Cc1cc2c(cc1Cl)N(C(=O)Nc1ccnc3ccccc13)CC2 | -1.95% (inactive)
30 | CCCCCCCCCCC/C=C\C(C)(C)/C=C\CCCC(=O)O | -4.74% (inactive)
31 | [Li+] | -1.31% (inactive)
32 | O=C(OCCN1CCOCC1)C1(c2ccccc2)CCCCC1 | -0.611% (inactive)
33 | CCC(=O)N1CCN(C(=O)c2ccccc2)CC1 | -1.29% (inactive)
34 | Nc1nc2ccc(Cl)cc2c2nc(-c3ccco3)nn12 | -7.74% (inactive)
35 | Cn1c(=O)c2[nH]c(C3CCCC3)nc2n(C)c1=O | -1.11% (inactive)
36 | O=C(O)c1ccccc1Nc1cccc(OCc2ccc3ccccc3n2)c1 | -0.0455% (inactive)
37 | O=c1cc(-c2ccccc2)[nH]c2nc(Cl)ccc12 | 0.562% (inactive)
38 | NOCC(=O)O | -4.01% (inactive)
39 | Cn1c(=O)c2[nH]c(-c3ccc(S(=O)(=O)O)cc3)nc2n(C)c1=O | 14.3% (inactive)
